# Results taken from PubChem BioAssay (EPA / NIEHS).
# Records with an inconclusive call do not appear. Active and inactive are the calls of the source. Rule for the calls, unless noted: active = hit-call score of the fitted dose curve at least 0.9, where 1 is the maximum; inactive = score below 0.9.
# What was measured:
# [1] = biological target: Peroxisome proliferator-activated receptor gamma (Homo sapiens) (UniProt P37231); experiment: OT_PPARg_PPARgSRC1_0480: Odyssey Thera (OT) 8-hour Protein-Complementation Assay for Peroxisome Proliferator-activated Receptor Gamma / SRC-1 Co-activator (AID 2283387; active = hit-call score of the fitted dose curve at least 0.9, where 1 is the maximum;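 note: nuclear to cytoplasmic split Venus YFP fluorescence ratio reporting PPARg SRC-1 interaction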)
# Procedure, shortened: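 Split-YFP (IFP1/IFP2) PPARg/SRC-1 reporter, HEK293T, 37 °C, 5% CO2; 8 h compound; formaldehyde fix + Draq5; high-content imaging, N/C ratio, ≥350 cells/image, positive direction vs DMSO.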
# [2] = biological target: Peroxisome proliferator-activated receptor gamma (Homo sapiens) (UniProt P37231); experiment: OT_PPARg_PPARgSRC1_1440: Odyssey Thera (OT) 24-hour Protein-Complementation Assay for Peroxisome Proliferator-activated Receptor Gamma/ SRC-1 Co-activator (AID 2283388; active = hit-call score of the fitted dose curve at least 0.9, where 1 is the maximum;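 note: nuclear to cytoplasmic ratio of reconstituted Venus YFP fluorescence in fixed imaged cells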)
# Procedure, shortened: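 Protein-fragment complementation between PPARg and coactivator SRC-1 was measured by fluorescence imaging in transiently transfected HEK293T cells after 24 h treatment. Signal was quantified as N/C ratio in the 488 nm channel, with DMSO as negative control.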
# [3] = CEETOX_H295R_11DCORT: CeeTox H295R High-throughput Steroidogenesis Assay for 11-Deoxycortisol (11DCORT) (AID 2283432); conditions: actives raise or lower the signal
# Procedure, shortened: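 Steroidogenesis in human H295R cells: 48 h chemical exposure after forskolin priming, 11-deoxycortisol measured by LC-MS/MS.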
# [4] = CEETOX_H295R_OHPREG: CeeTox H295R High-throughput Steroidogenesis Assay for OH-Pregnenolone (OHPREG) (AID 2283434); conditions: actives raise or lower the signal
# Procedure, shortened: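 Hormone levels in spent medium were measured by tandem mass spectrometry following liquid-liquid extraction. Cells (H295R) had been forskolin-stimulated (10 uM, 48 h) before a 48 h chemical exposure at 0.1% DMSO, with activity fitted in both directions against DMSO.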
# [5] = CEETOX_H295R_OHPROG: CeeTox H295R High-throughput Steroidogenesis Assay for OH-Progesterone (OHPROG) (AID 2283435); conditions: actives raise or lower the signal;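 for AC50: 17alpha-hydroxyprogesterone secreted into medium measured by HPLC-MS/MS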
# Procedure, shortened: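 Secreted 17alpha-hydroxyprogesterone is read by tandem MS from media of forskolin-primed H295R cells dosed with chemical for 48 h. Activity is fitted in both directions against DMSO baseline; cytotoxic concentrations are re-tested diluted.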
# [6] = CEETOX_H295R_CORTIC: CeeTox H295R High-throughput Steroidogenesis Assay for Corticosterone (CORTIC) (AID 2283437); conditions: actives raise or lower the signal;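 note: corticosterone secreted into medium quantified by mass spectrometry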
# Procedure, shortened: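 Corticosterone secreted into medium is measured by reverse-phase HPLC with tandem MS following liquid-liquid extraction. Cells are forskolin-stimulated (10 uM, 48 h) before 48 h test exposure; activity fitted in both directions against DMSO.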
# [7] = CEETOX_H295R_CORTISOL: CeeTox H295R High-throughput Steroidogenesis Assay for Cortisol (AID 2283438); conditions: actives raise or lower the signal;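 note: cortisol secreted into medium quantified by LC-MS/MS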
# Procedure, shortened: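 Human adrenocortical H295R cells (passage ≤10) received test chemicals for 48 h after forskolin priming. Secreted cortisol was measured by LC-MS/MS.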
# [8] = CEETOX_H295R_DOC: CeeTox H295R High-throughput Steroidogenesis Assay for DOC (AID 2283439); conditions: actives raise or lower the signal
# Procedure, shortened: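 Secreted DOC was quantified from H295R media by HPLC-MS/MS after 48 h chemical exposure following 48 h forskolin (10 uM) prestimulation. Values were fitted in both directions relative to DMSO, the negative control and baseline.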
# [9] = CEETOX_H295R_ESTRADIOL: CeeTox H295R High-throughput Steroidogenesis Assay for Estradiol (AID 2283440); conditions: actives raise or lower the signal;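 note: estradiol secreted into medium quantified by LC-MS/MS after dansyl derivatisation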
# Procedure, shortened: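 Estradiol secreted into the medium was measured by tandem mass spectrometry after liquid-liquid extraction and dansylation. Human H295R cells had been forskolin-primed (10 uM, 48 h) before a 48 h chemical exposure with 0.1% DMSO.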
# [10] = CEETOX_H295R_ESTRONE: CeeTox H295R High-throughput Steroidogenesis Assay for Estrone (AID 2283441); conditions: actives raise or lower the signal;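 note: estrone secreted into medium measured by LC-MS/MS after dansyl derivatization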
# Procedure, shortened: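 H295R cells; 48 h forskolin (10 uM) prestimulation; 48 h compound exposure, 0.1% DMSO final. Medium estrone: MTBE extraction, dansyl derivatization, HPLC-MS/MS. Bidirectional fit vs DMSO.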
# [11] = CEETOX_H295R_PROG: CeeTox H295R High-throughput Steroidogenesis Assay for Progesterone (PROG) (AID 2283442); conditions: actives raise or lower the signal;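 for AC50: human H295R adrenal cells primed with 10 µM forskolin before dosing; progesterone secreted into medium by H295R cells measured by HPLC-MS/MS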
# Procedure, shortened: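 Steps: seed H295R cells and let them adhere overnight; prime 48 h with 10 uM forskolin; dose with compound in DMSO at 0.1% final for 48 h; extract medium steroids with MTBE; measure progesterone by LC-MS/MS. MTT viability was run in the same wells.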
# [12] = read-out: Tumor necrosis factor receptor superfamily member 6 (Homo sapiens) (UniProt P25445); experiment: LTEA_HepaRG_FAS: Life Technologies and Expression Analysis (LTEA) Assay for Fas cell surface death receptor (FAS) using HepaRG (AID 2283447); conditions: mRNA level, 48 h; actives raise or lower the signal
# Procedure, shortened: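 FAS transcript level was measured by TaqMan qRT-PCR against three housekeeping genes after 48 h chemical exposure. Cells were HepaRG, 0.5% DMSO vehicle, with a top concentration of 100 uM and half-log dilutions over eight points, in duplicate.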
# [13] = read-out: Fatty acid synthase (Homo sapiens) (UniProt P49327); experiment: LTEA_HepaRG_FASN: Life Technologies and Expression Analysis (LTEA) Assay for Fatty Acid Synthase (FASN) using HepaRG (AID 2283448); conditions: mRNA level, 48 h; actives raise or lower the signal;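 for AC50: differentiated human HepaRG liver cells in serum-free induction medium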
# Procedure, shortened: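 Transcript-level assay: HepaRG liver cells are treated for 48 h across an eight-point range topping at 100 uM, and FASN mRNA, normalized to three housekeeping genes, is compared with DMSO controls in both directions.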
# [14] = read-out: Cyclin D2 (CCND2), CCND2 (gene 894); experiment: LTEA_HepaRG_CCND2: Life Technologies and Expression Analysis (LTEA) Assay for Cyclin D2 (CCND2) using HepaRG (AID 2283449); conditions: mRNA level, 48 h; actives raise or lower the signal
# Procedure, shortened: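 Read-out is CCND2 mRNA level measured by qRT-PCR in human HepaRG liver cells and normalised to three housekeeping genes. Chemicals were applied for 48 h at up to 100 uM, with gain or loss fitted relative to 0.5% DMSO.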
# [15] = read-out: Cyclin Dependent Kinase Inhibitor 1A (CDKN1A), CDKN1A (gene 1026); experiment: LTEA_HepaRG_CDKN1A: Life Technologies and Expression Analysis (LTEA) Assay for Cyclin Dependent Kinase Inhibitor 1A (CDKN1A) using HepaRG (AID 2283450); conditions: mRNA level, 48 h; actives raise or lower the signal
# Procedure, shortened: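 Read-out is CDKN1A mRNA by TaqMan qRT-PCR, normalized to three housekeeping genes and fitted in both directions against the DMSO baseline. Human HepaRG cells were treated 48 h with test chemicals up to 100 uM in half-log steps, 0.5% DMSO.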
# [16] = read-out: Cyclin D1 (CCND1), CCND1 (gene 595); experiment: LTEA_HepaRG_CCND1: Life Technologies and Expression Analysis (LTEA) Assay for Cyclin D1 (CCND1) using HepaRG (AID 2283451); conditions: mRNA level, 48 h; actives raise or lower the signal;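 for AC50: differentiated human HepaRG liver cells in serum-free induction medium; TaqMan qRT-PCR transcript level normalised to ACTB GAPDH and POLR2A housekeeping genes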
# Procedure, shortened: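 HepaRG plated 48 h, medium switched to serum-free induction medium, chemicals added in duplicate (top 100 uM, half-log steps, 0.5% DMSO) for 48 h, cells lysed, RNA measured by TaqMan qRT-PCR.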
# [17] = read-out: catalase (CAT), CAT (gene 847); experiment: LTEA_HepaRG_CAT: Life Technologies and Expression Analysis (LTEA) Assay for catalase (CAT) using HepaRG (AID 2283452); conditions: mRNA level, 48 h; actives raise or lower the signal;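 for AC50: TaqMan qRT-PCR signal normalized to ACTB GAPDH and POLR2A housekeeping genes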
# Procedure, shortened: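 Expression of CAT was quantified by TaqMan qRT-PCR with ACTB/GAPDH/POLR2A normalization after 48 h chemical exposure of HepaRG. Eight-point half-log series, top 100 uM, in 0.5% DMSO; gain or loss fitted against vehicle.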
# [18] = CEETOX_H295R_ANDR: CeeTox H295R High-throughput Steroidogenesis Assay for Androstenedione (ANDR) (AID 2283436); conditions: actives raise or lower the signal;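 note: human H295R adrenal cells exposed for 48 h with androstenedione measured in medium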
# Procedure, shortened: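 Read-out is androstenedione secreted into medium, measured by tandem mass spectrometry after liquid-liquid extraction. Cells were H295R, dosed for 48 h per modified OECD 456; activity fitted in both directions relative to DMSO.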
# [19] = biological target: Retinoic acid receptor RXR-alpha (Homo sapiens) (UniProt P19793); experiment: OT_NURR1_NURR1RXRa_1440: Odyssey Thera (OT) 24-hour HEK293T Protein Complementation Assay for Nurr1/retinoid X receptor (RXR) (AID 2283386; active = hit-call score of the fitted dose curve at least 0.9, where 1 is the maximum)
# Procedure, shortened: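 Measured as fluorescence from a reconstituted split reporter, this 24 h HEK293T complementation assay scores compound-induced gain of Nurr1/RXRα association relative to DMSO.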
# Sequence of Retinoic acid receptor RXR-alpha (Homo sapiens) (P19793 whole entry, looked up): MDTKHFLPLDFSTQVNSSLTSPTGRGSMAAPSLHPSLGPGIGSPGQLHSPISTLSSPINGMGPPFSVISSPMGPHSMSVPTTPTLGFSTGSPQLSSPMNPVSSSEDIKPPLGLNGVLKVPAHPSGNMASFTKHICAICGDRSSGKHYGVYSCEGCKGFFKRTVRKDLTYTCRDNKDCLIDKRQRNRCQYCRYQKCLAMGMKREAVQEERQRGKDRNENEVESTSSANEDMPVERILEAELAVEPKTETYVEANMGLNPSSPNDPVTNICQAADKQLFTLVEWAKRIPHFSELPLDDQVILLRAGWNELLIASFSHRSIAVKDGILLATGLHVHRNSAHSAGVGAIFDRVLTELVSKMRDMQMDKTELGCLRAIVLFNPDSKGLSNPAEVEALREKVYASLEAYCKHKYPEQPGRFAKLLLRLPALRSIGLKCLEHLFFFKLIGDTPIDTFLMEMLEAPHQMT
# Sequence of Fatty acid synthase (Homo sapiens) (P49327 whole entry, looked up): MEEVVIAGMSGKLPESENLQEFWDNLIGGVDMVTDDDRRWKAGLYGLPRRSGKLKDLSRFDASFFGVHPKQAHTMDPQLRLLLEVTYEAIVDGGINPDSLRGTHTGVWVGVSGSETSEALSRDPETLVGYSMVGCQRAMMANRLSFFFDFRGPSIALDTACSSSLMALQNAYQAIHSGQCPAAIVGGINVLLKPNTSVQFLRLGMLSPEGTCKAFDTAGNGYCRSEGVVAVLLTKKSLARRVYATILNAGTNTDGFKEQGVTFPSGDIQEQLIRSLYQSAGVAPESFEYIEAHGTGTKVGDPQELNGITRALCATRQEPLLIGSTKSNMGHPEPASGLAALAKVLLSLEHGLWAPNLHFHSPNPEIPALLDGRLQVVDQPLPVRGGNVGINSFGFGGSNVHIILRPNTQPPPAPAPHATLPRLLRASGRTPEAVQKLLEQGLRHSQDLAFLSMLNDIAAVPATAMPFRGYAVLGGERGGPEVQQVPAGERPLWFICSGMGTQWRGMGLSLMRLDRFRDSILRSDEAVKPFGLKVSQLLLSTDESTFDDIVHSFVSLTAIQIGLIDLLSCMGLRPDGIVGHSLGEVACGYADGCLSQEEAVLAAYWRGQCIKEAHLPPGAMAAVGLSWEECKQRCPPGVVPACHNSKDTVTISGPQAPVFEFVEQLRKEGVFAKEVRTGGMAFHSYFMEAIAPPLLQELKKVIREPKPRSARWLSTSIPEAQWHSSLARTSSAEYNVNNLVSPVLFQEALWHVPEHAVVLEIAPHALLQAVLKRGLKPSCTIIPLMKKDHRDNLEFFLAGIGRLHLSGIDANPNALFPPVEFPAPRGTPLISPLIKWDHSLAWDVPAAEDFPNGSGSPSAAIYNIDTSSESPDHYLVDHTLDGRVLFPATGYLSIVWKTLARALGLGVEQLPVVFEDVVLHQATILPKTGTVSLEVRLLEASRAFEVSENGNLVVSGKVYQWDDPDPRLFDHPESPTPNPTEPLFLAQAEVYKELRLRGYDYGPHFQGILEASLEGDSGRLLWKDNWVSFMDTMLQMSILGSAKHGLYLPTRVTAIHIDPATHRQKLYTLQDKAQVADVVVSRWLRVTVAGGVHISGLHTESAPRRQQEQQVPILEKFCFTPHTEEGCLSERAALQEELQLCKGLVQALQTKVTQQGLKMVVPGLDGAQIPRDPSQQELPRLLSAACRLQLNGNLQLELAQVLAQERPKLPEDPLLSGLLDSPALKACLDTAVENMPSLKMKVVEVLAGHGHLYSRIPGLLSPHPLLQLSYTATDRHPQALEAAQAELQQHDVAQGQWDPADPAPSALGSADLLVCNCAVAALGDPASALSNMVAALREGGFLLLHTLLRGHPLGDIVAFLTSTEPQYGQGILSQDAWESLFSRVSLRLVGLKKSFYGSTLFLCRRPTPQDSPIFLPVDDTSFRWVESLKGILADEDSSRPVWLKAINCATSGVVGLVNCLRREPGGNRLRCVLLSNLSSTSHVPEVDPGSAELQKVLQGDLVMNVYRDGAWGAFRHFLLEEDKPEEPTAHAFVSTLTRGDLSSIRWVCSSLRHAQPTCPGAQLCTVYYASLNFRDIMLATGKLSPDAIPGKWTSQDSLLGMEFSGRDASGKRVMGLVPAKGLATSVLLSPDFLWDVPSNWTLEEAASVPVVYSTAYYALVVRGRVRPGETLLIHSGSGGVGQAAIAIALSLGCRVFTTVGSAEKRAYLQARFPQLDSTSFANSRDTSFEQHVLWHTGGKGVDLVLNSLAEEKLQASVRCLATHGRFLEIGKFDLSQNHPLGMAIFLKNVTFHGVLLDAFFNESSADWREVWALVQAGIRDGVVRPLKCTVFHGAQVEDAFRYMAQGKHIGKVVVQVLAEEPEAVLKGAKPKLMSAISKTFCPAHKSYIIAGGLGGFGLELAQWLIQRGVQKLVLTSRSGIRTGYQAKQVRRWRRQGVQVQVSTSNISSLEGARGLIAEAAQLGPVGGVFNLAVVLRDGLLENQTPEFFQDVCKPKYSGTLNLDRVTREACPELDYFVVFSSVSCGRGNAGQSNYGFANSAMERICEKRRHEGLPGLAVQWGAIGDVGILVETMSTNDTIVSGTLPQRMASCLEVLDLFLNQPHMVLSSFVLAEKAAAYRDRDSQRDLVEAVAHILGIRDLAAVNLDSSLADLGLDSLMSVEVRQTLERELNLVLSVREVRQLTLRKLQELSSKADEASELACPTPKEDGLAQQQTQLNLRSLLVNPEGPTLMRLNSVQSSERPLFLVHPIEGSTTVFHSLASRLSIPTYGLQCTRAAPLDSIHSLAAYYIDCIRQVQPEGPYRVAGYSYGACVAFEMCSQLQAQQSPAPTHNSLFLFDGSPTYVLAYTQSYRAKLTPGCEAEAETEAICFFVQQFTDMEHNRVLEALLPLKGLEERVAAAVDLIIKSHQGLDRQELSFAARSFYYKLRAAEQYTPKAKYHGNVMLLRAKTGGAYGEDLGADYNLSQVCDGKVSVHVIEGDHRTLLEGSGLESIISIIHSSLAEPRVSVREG
# Sequence of Peroxisome proliferator-activated receptor gamma (Homo sapiens) (P37231 whole entry, looked up, the tested form may be a part): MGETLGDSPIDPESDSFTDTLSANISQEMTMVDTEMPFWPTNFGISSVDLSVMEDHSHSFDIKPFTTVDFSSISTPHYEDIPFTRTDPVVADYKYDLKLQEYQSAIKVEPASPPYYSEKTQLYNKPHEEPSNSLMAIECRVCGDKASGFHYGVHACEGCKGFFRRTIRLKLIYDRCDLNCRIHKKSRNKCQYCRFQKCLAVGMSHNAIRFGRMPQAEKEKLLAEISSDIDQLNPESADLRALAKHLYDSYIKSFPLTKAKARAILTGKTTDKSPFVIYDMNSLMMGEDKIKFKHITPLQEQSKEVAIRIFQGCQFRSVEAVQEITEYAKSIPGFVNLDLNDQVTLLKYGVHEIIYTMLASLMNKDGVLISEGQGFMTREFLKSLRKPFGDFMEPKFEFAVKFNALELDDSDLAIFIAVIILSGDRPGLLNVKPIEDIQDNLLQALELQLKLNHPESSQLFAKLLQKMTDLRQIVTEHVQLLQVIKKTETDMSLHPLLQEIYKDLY
smiles,measurement,setting,value
Cc1c(F)c(F)c(COC(=O)C2C(/C=C(\Cl)C(F)(F)F)C2(C)C)c(F)c1F (centres undefined),outcome,[1],inactive
same,outcome,[2],inactive
same,outcome,[3],inactive
same,outcome,[4],inactive
same,outcome,[5],inactive
same,outcome,[6],inactive
same,outcome,[7],inactive
same,outcome,[8],inactive
same,outcome,[9],inactive
same,outcome,[10],inactive
same,outcome,[11],inactive
same,outcome,[12],inactive
same,outcome,[13],inactive
same,outcome,[14],inactive
same,outcome,[15],inactive
same,outcome,[16],inactive
same,outcome,[17],inactive
CCOC(=O)CC(SP(=S)(OC)OC)C(=O)OCC (centres undefined),outcome,[1],inactive
same,outcome,[2],inactive
same,outcome,[3],inactive
same,outcome,[4],inactive
same,AC50,[5],25.8 µM (active)
same,outcome,[18],inactive
same,outcome,[6],inactive
same,outcome,[7],inactive
same,outcome,[8],inactive
same,AC50,[11],21 µM (active)
same,outcome,[12],inactive
same,outcome,[14],inactive
same,outcome,[15],inactive
same,outcome,[16],inactive
same,outcome,[17],inactive
CC(Oc1ccc(Cl)cc1Cl)C(=O)O (centres undefined),outcome,[19],inactive
same,outcome,[1],inactive
same,outcome,[2],inactive
same,outcome,[12],inactive
same,outcome,[13],inactive
same,outcome,[14],inactive
same,outcome,[15],inactive
same,outcome,[16],inactive
same,outcome,[17],inactive
CCc1nn(C)c(C(=O)NCc2ccc(C(C)(C)C)cc2)c1Cl,AC50,[19],11.6 µM (active)
same,outcome,[1],inactive
same,outcome,[2],inactive
same,outcome,[12],inactive
same,AC50,[13],42.5 µM (active)
same,outcome,[14],inactive
same,AC50,[15],3.24 µM (active)
same,AC50,[16],0.382 µM (active)
same,AC50,[17],6.22 µM (active)
CS/C(C)=N/OC(=O)N(C)SN(C)C(=O)O/N=C(\C)SC,outcome,[1],inactive
same,outcome,[2],inactive
same,outcome,[12],inactive
same,outcome,[13],inactive
same,outcome,[14],inactive
same,outcome,[15],inactive
same,outcome,[16],inactive
same,outcome,[17],inactive
CC(C)C1(C)N=C(c2nc3ccccc3cc2C(=O)O)NC1=O (centres undefined),outcome,[19],inactive
same,outcome,[1],inactive
same,outcome,[2],inactive
same,outcome,[12],inactive
same,outcome,[13],inactive
same,outcome,[15],inactive
same,outcome,[16],inactive
same,outcome,[17],inactive
CN(C)C(=S)SSC(=S)N(C)C,outcome,[1],inactive
same,outcome,[2],inactive
same,outcome,[12],inactive
same,outcome,[13],inactive
same,outcome,[14],inactive
same,outcome,[15],inactive
same,outcome,[16],inactive
same,outcome,[17],inactive
